Source: PubChem BioAssay
A selection: hits, their analogues and other compounds. The true share with any hit is near 12%.
BAZ2B inh – BAZ2B (human) inhibition. Q9UIF8. AlphaScreen BAZ2B-H3K14Ac peptide displacement. Potency, µM (highest dose often 114 µM), most hits filed as inhibitors. 360,000 tested, 4.4% active. AID 504333; also: nearly all actives have a fitted effect of over 60% in size
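Protein-peptide AlphaScreen: BAZ2B 50 nM, b-H3K14Ac 50 nM, 1x PBS pH 7.4 + 0.01% Tween-20. Preincubation 30 min RT; cpd 30 min RT (top 110 uM); beads 20 min RT, light-protected.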
JMJD2A Tudor inh – blocks the human JMJD2A Tudor domain; Potency, µM (series often up to 114 µM), most hits filed as inhibitors; 390,000 tested, 4.4% active; O75164; AlphaScreen JMJD2A-Tudor / H3K4me3 peptide binding; also: nearly all actives have a fitted effect of over 50% in size
Sfp PPTase inh – Sfp phosphopantetheinyl transferase inhibition; Q9F4F7; 310,000 tested, 3.5% active; Potency, µM, hits mostly inhibitors; Biochemical Sfp PPTase activity, qHTS;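 also: the enzyme is Sfp with the accession as filed and its product quenches rhodamine fluorescence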
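Step 1, compound plus 15 nM Sfp-PPTase, 15 min, room temperature. Step 2, add rhodamine-CoA (5 uM) and BHQ-2-YbbR (12.5 uM). Step 3, read 525/598 nm fluorescence at 0 and 30 min.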
HP1b chromo inh – HP1-beta chromodomain-methylated histone interaction inhibition | P83916 | AlphaScreen HP1-beta / biotin-H3K9me3 peptide binding | Potency, µM (doses to about 114 µM), usual class: inhibitors | 390,000 tested, 0.56% active; also: nearly all actives have a fitted effect of over 70% in size
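HP1-beta protein (50 nM final) preincubated 30 min at room temperature with biotinylated H3(1-18)K9me3 peptide (50 nM) in PBS pH 7.4, 0.01% Tween-20, then compound added for 30 min. AlphaScreen streptavidin donor/nickel chelate acceptor beads (10 ug/mL final), 30 min dark, luminescence read.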
G9a inh – blocks human histone lysine methyltransferase G9a | Q96KQ7 | G9a H3K9 monomethylation, AlphaScreen, 2 h | Potency, µM (top dose mostly 102 µM), actives largely listed as inhibitors | 350,000 tested, 8.8% active | AID 504332; also: nearly all actives have a fitted effect of over 75% in size
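Enzyme 20 nM + cpd, 15 min RT; add b-H3K9 pep 500 nM / SAM 20 uM; 2 h RT; anti-H3K9me1 Ab 0.5 ug/mL + SA donor / anti-rabbit acceptor beads 20 ug/mL each, 10 min; AlphaScreen read.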
PLK1 PBD inh – inhibitors of human PLK1 polo-box domain binding | P53350 | 360,000 tested, 2.8% active | Potency, µM, most hits filed as inhibitors | Plk1 PBD binding of FITC phosphopeptide, fluorescence polarization; also: series mostly up to about 57 µM; nearly all actives have a fitted effect of over 65% in size
A number is an active result; . = inactive; ? = inconclusive; / = no result given; [ ] = another dose, or the depositor's remark. Calls follow the shape of the dose curve; as a rule, active = well fitted curve in the direction sought with a large enough effect; inconclusive = small, poorly fitted or top-dose-only effect, or another doubt; inactive = no such curve, though single readings can be large; an effect the other way counts as inactive or inconclusive.

SMILES | BAZ2B inh | JMJD2A Tudor inh | Sfp PPTase inh | HP1b chromo inh | G9a inh | PLK1 PBD inh
CC(C)OC(=O)C(C(=O)C(F)(F)F)c1cc(NS(=O)(=O)c2ccc3c4c(cccc24)C(=O)N3)ccc1O (centres undefined) | . | . | / | . | ? | /
C/C(=N\N(c1ccccc1)c1ccccc1)c1ccc(N)cc1 | / | 22.4µM | / | ? | / | .
CN(C)c1ccc(C=c2c3cc([N+](=O)[O-])ccc3n3c2cc(-c2ccccc2)[n+]3C)cc1 | / | 11µM | / | 11µM | / | 2.7µM
CC(C)CC(OC(=O)c1ccc(Cl)nc1)C(=O)NC1CCCC1 (centres undefined) | . | . | . | . | ? | .
CCc1cccc(CC)c1-n1c(-c2cccnc2)n[nH]c1=S | . | ? | . | . | ? | .
O=C(c1cc(-c2cccnc2)nc2ccccc12)N1CCN(S(=O)(=O)c2ccc(Cl)s2)CC1 | / | . | / | . | / | .
Cc1ccc(C(=O)OCc2nnc(-c3ccccc3)o2)cc1S(=O)(=O)N1CCOCC1 | . | . | / | . | .[0.501 µM] | .
O=C(COc1ccc(Cl)cc1)NCCCNC(=O)c1ccncc1 | . | . | . | . | . | .
Cc1ccc(C(=O)c2c(NC(=O)c3cccnc3)sc3c2CCCC3)cc1 | ? | 56µM | ? | . | ? | .
C/C(=N\N(c1ccccc1)c1ccccc1)c1ccc(O)cc1 | 50.1µM | 39.8µM | . | ? | 79.4µM | .
Cc1ccc(Cl)cc1N1CCN(CCCNc2ncnc3onc(-c4ccc(Cl)cc4)c23)CC1 | . | . | / | . | . | /
COC(=O)c1c(-c2cccs2)csc1NC(=O)c1ccc(Cl)cc1 | . | . | / | . | 2.24µM | /
Cn1c(C(=O)NCc2ccc(F)cc2)cc2c(=O)n(C)c3ccccc3c21 | . | . | / | . | . | /
CC(C)CCNC(=O)C(NS(=O)(=O)c1ccc2c(c1)c(=O)n(C)c(=O)n2C)c1ccccc1 (centres undefined) | . | . | . | . | 8.91µM | .
Cc1cc(=O)oc2c(C)c(OCC(=O)NCCCN3CCOCC3)ccc12 | . | . | . | . | / | .
Cc1ccc2[nH]c(=O)c(CN(CCCO)Cc3nnnn3Cc3ccccc3)cc2c1 | / | . | / | . | / | /
O=C(Nc1ccccc1Cl)c1ccc(=O)[nH]n1 | . | . | . | . | .[2.33 µM] | .
COc1cc(Cl)ccc1OCc1cc(C(=O)N2CCCCCCC2)no1 | . | . | . | . | . | .
Cc1ccc(-c2cc(-c3ccccc3)[nH]c(=S)c2C#N)cc1 | . | . | . | . | . | ?
Cc1ccc(-c2nc(SCC(N)=O)c(C#N)c3c2CCCC3)cc1 | . | . | . | . | . | .
Cc1ccc(S(=O)(=O)N2CCOCC2)cc1N/N=C(\C#N)c1nc2ccccc2[nH]1 | . | . | . | . | 35µM | .
NC(=O)NNc1ncc(C(F)(F)F)cc1Cl | . | . | 50.1µM | . | ? | .
CCN1C(=O)/C(=C/c2nc3ccccc3c(=O)n2-c2ccccc2)c2ccccc21 | . | ? | . | . | . | .
Cc1c(O)ccc(C(=O)CN2CCN(c3ccc(F)cc3)CC2)c1O | . | . | . | . | 45µM | .
O=c1[nH]nc(CNc2ccc(O)cc2)c2ccccc12 | ? | . | ? | . | 11µM | .
SMILES | BAZ2B inh | JMJD2A Tudor inh | Sfp PPTase inh | HP1b chromo inh | G9a inh | PLK1 PBD inh
CC1CC(C)CN(C(=O)CCNS(=O)(=O)c2ccc3c(c2)CCC(=O)N3)C1 (centres undefined) | . | . | . | . | . | .
CC(C)(C)c1ccc(C(=O)Nc2ccc(Cl)cc2)cc1 | . | . | . | . | . | .
COc1ccc(NC(=O)CN(C)C(=O)CN2C(=O)C3CCCCC3C2=O)cc1 (centres undefined) | . | . | / | . | ? | .
COc1cc(/C=C2/C(=O)ON=C2C)cc(Cl)c1O | 56.2µM | . | . | . | 35.5µM | .
C=CCn1c(CCSCc2ccc(OC)c(C)c2)n[nH]c1=S | . | . | . | . | 2µM | .
O=C(c1cc2ccccc2cc1O)N1CCCC(C(F)(F)F)C1 (centres undefined) | 79µM | . | . | . | / | .
COc1cc2c(cc1OC)/C(=C/C(=O)c1ccc([N+](=O)[O-])c(C)c1)NCC2 | . | 20µM | . | . | . | 19µM
Cc1cc(C(F)(F)F)nn1Cc1n[nH]c(=S)n1-c1ccc(F)cc1 | . | . | . | . | 10µM | .
COc1cc(OC)c(N(C)C(=O)c2cc3c(s2)-c2ccccc2OC3)cc1Cl | . | . | / | . | . | /
COc1cc(C2C3=C(CCCC3=O)Nc3[nH]n(-c4ccccc4)c(=O)c32)ccc1OC(C)=O (centres undefined) | ? | . | . | . | 45µM | .
O=C(OCc1cc(=O)n2nc(C3CCCCC3)sc2n1)c1ccc(F)cc1 | . | . | / | . | . | /
COC(=O)[C@@H]1[C@@H]2C[C@H]3c4[nH]c5cc(OC)ccc5c4CCN3C[C@@H]2C[C@H](OC(=O)c2cc(OC)c(OC)c(OC)c2)[C@H]1OC | / | / | . | / | ? | /
O=C(NC1CCCC1)c1cc2nc(-c3ccco3)cc(C(F)(F)F)n2n1 | . | . | . | . | . | .
Cc1ccccc1-c1cccc([C@@H]2C[C@H]3CN(Cc4cccnc4)C(=O)[C@]34CCCN24)c1 | . | ? | . | . | 50µM | .
C=CCCC1CN(CCCC)S(=O)(=O)c2c(F)cccc2O1 (centres undefined) | / | . | / | . | / | 21µM
CCN(CC(=O)Nc1ccc(S(=O)(=O)N2CCCC2)cc1)Cc1ccccc1 | . | . | / | . | 45µM | .
COc1ccc(/C=C2/C(=O)N(c3ccccc3)N=C2C)cc1OC | . | . | . | . | 71µM | 3µM
O=C(CN1CCOCC1)NCc1cc([N+](=O)[O-])ccc1O | . | . | . | . | .[0.501 µM] | .
COc1ccc(C(c2nnnn2C(C)(C)C)N2CCN(c3nc4ccccc4s3)CC2)cc1OC (centres undefined) | 79µM | .[11.4 µM] | . | . | . | .
COc1ccc(-c2noc(CN(C(=O)c3cc(OC)c(OC)cc3OC)C(C)C)n2)cc1 | ? | . | / | . | . | /
C=CCN=C1NN=C(c2ccc3c(c2)OCCO3)CS1 | . | . | . | . | 40µM | .
CCc1nc2c(cnn2-c2ccc(Cl)cc2)c(=O)n1-c1ccc(OC)c(Cl)c1 | / | . | / | . | . | /
CCNS(=O)(=O)c1ccc(CCC(=O)NCc2ccc3c(c2)OCO3)cc1 | . | . | . | . | / | .
COc1cccc(C2C(C(=O)c3cc4ccccc4o3)=C(O)C(=O)N2CCN2CCOCC2)c1 (centres undefined) | . | . | . | . | 45µM | .
C=CCn1c(N)c(C(=O)Nc2ccc(C)cc2)sc1=S | . | . | . | . | . | .
O=C(CN1C(=O)c2cccc([N+](=O)[O-])c2C1=O)N1CCc2ccccc2C1 | / | / | / | / | / | .
O=C(NC(=S)NCCc1ccc(Cl)cc1)c1ccco1 | . | . | . | . | . | 30µM
CC1(C)CC(=O)c2sc(NC(=O)c3ccccc3)nc2C1 | . | / | . | / | / | /
